Measurements reported in the supplement of paper PMC3545927.
The other results are listed elsewhere or left out. How many sequences the whole screen found active is unknown.

Biological target: furin, P09958
Assay: furin cleavage Z-score vs untreated control; higher = more cleavage, active = 3.5 or more, inactive = 1 or less, 8 variable residues between constant flanks
Procedure, shortened: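 Abundance of DNA freed from bead-bound 8-mer peptide–cDNA fusions by purified furin was measured as sequencing read counts after PCR adapter tagging. Cutting ran 7.5, 15 or 30 min in 0.01 ml of 50 mM HEPES pH 7.5 with CaCl2 and NaCl at 1:10 enzyme:substrate. The cleavage Z-score expresses these log counts against furin-free reactions after lowess adjustment and median absolute deviation scaling.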

furin, P09958, sequence (P09958 whole entry): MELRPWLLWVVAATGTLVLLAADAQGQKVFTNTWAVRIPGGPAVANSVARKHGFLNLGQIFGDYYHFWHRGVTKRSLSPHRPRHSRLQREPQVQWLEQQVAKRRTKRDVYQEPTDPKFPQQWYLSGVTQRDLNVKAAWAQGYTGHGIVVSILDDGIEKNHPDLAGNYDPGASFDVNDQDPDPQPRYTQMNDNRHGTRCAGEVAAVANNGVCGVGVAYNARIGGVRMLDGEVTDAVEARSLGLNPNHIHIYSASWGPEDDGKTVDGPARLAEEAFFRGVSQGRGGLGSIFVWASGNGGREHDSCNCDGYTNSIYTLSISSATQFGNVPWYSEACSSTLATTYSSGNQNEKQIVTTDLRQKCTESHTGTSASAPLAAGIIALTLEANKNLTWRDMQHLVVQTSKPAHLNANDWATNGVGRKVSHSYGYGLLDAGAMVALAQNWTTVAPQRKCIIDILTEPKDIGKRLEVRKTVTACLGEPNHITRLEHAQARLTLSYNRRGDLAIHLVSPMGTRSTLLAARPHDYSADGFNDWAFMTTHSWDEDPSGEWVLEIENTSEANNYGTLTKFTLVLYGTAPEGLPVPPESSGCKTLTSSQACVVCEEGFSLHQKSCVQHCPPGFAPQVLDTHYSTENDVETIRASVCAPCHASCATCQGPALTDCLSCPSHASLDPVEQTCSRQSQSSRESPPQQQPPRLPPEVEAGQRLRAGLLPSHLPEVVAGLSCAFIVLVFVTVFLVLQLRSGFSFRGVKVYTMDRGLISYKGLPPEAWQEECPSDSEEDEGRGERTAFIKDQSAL

| Sequence | furin cleavage Z-score (7.5 min) | furin cleavage Z-score (15 min) | furin cleavage Z-score (30 min) |
| --- | --- | --- | --- |
| CAYMSKAHGIAGNASASA [HC794] | -0.614 (inactive) | -0.299 (inactive) | 0.089 (inactive) |
| CANYTIFKIRAGNASASA [HC472] | -0.135 (inactive) | 0.367 (inactive) | -0.43 (inactive) |
| CAELPCHRPSAGNASASA [HC2325] | 0.967 (inactive) | -0.4 (inactive) | 0.0984 (inactive) |
| CAEVPCHWPSAGNASASA [HC2368] | -0.575 (inactive) | -0.478 (inactive) | 0.531 (inactive) |
| CAVVCCQMSYAGNASASA [HC119] | -0.852 (inactive) | -0.183 (inactive) | 0.623 (inactive) |
| CADKNQVEGEAGNASASA [HC686] | -0.934 (inactive) | -0.739 (inactive) | -1.82 (inactive) |
| CAAKLMPQLPAGNASASA [HC1159] | 0.255 (inactive) | -0.546 (inactive) | 0.241 (inactive) |
| CALTLRMRRYAGNASASA [FS-1032] | 9.91 (active) | 10.2 (active) | 11.2 (active) |
| CAMNSRKGRYAGNASASA [FS-1237] | 1.23 | 0.312 (inactive) | 2.34 |
| CALTLSPYYKAGNASASA [HC575] | -0.934 (inactive) | -0.768 (inactive) | -0.313 (inactive) |
| CALVRRRRRYAGNASASA [FS-462] | 11 (active) | 12.3 (active) | 9.67 (active) |
| CAAHDGAGKRAGNASASA [HC1557] | -0.0785 (inactive) | 0.342 (inactive) | 0.362 (inactive) |
